{"source": "PubChem BioAssay (Tox21)", "note": "Results filed as inconclusive are left out. A call without a number means that no potency is given here. Unmarked numbers belong to inactive results. Activity calls are given as the source filed them. The call rests on the fitted dose curve; in most records, active means well fitted cell-killing curve with a large enough effect in the repeat runs; inconclusive means weak or mixed curves; inactive means flat fitted curve, though single readings scatter. Potency means the concentration at half of the fitted maximal effect.", "data": [{"experiment": "qHTS assay to identify small molecule antagonists of the estrogen related receptor (ERR) signaling pathway from Tox21 library - cell viability counter screen (AID 1224834); further: nearly all actives have a fitted effect of over 30% in size", "settings": "ERR reporter cells viability, CellTiter-Fluor, 17.5 h; series mostly up to 92.4 µM", "text": "National Center for Advancing Translational Sciences [NCATS]\nNIH Chemical Genomics Center [NCGC]\nU.S. Environmental Protection Agency [EPA]\nNational Institutes of Environmental Health Sciences [NIEHS]\nNational Toxicology Program [NTP]\nU.S. Food and Drug Administration [FDA]\nEstrogen related receptors (ERRs), the first orphan nuclear receptors discovered, play an important role in the control of cellular energy metabolism. ERRs are required for high-energy production in response to the environmental challenges. ERR-alpha was also identified as an adverse marker for breast cancer progression; ERR-alpha-positive tumors have a poor prognosis. To screen and to identify environmental compounds that perturb the ERR signaling pathways could provide valuable information for potential therapeutic or preventive measures in the treatment of metabolic disease. To differentiate true ERR antagonists or agonist from cytotoxic substances, the assay is multiplexed with cell viability assay.\nTox21 Assay Protocol Summary:\nThe ERR cells were dispensed at 2,000 cells/5 ul/well in 1536-well white plates using a Multidrop dispenser. After the assay plates were incubated at a 37 C/5% CO2 incubator for 6 hours, 23 nL of compounds dissolved in DMSO, positive and negative controls or DMSO only was transferred to the assay plate by a pin tool. The plates were incubated at 37 C for 17.5 hours. 1 ul/well of CellTiter-Fluor reagent was added into the assay plates using a Flying Reagent Dispenser. After 30-minute incubation at 37 C/5% CO2, the fluorescence intensity in the plates was measured using a ViewLux plate reader.", "values": [{"smiles": "CCOc1ccc2nc(N)sc2c1", "Potency": "inactive"}, {"smiles": "O=C1CCCc2ccccc21", "Potency": "inactive"}, {"smiles": "CCCCCCCCCC#N", "Potency": "inactive"}, {"smiles": "CCOc1ccc(NC(N)=O)cc1", "Potency": "inactive"}, {"smiles": "CCCCCOc1ccc(C2SC(=O)NC2=O)cc1OCC", "note": "(stereo not given)", "Potency": "inactive"}, {"smiles": "CC1(C)S[C@@H]2[C@H](NC(=O)C(C(=O)O)c3ccccc3)C(=O)N2[C@H]1C(=O)O", "note": "(stereo not given in full)", "Potency": "inactive"}, {"smiles": "NNS(=O)(=O)c1ccc(Oc2ccc(S(=O)(=O)NN)cc2)cc1", "Potency": "inactive"}, {"smiles": "Cc1cc2c(s1)Nc1ccccc1N=C2N1CCN(C)CC1", "Potency": "5.96 µM (active)"}, {"smiles": "OCCN(CCO)CCN(CCO)CCO", "Potency": "inactive"}, {"smiles": "FC(F)(F)c1ccccc1", "Potency": "inactive"}, {"smiles": "O=C(O)c1ccccc1Nc1cc(Cl)ccc1C(=O)O", "viability change, negative = cytotoxic": "-1.64% [at 19 µM]"}, {"smiles": "CN1CCN(N)CC1", "Potency": "inactive"}, {"smiles": "Cc1cn([C@@H]2O[C@H](CO)[C@@H](O)[C@@H]2F)c(=O)[nH]c1=O", "Potency": "inactive"}, {"smiles": "CN1CCN(c2c(F)cc3c(=O)c(C(=O)O)cn4c3c2SCC4)CC1", "Potency": "inactive"}, {"smiles": "CC1(C)O[C@@H]2C[C@H]3[C@@H]4CCC5=CC(=O)CC[C@]5(C)[C@@]4(F)[C@@H](O)C[C@]3(C)[C@]2(C(=O)CCl)O1", "Potency": "inactive"}, {"smiles": "Oc1ccccc1C=NCc1ccccc1", "Potency": "inactive"}, {"smiles": "CC(C)c1ccccc1", "Potency": "inactive"}, {"smiles": "C=CCc1cc(OC)c(O)c(C(=O)NCCO)c1", "Potency": "inactive"}, {"smiles": "C[C@@H]1CN(c2c(F)c(N)c3c(=O)c(C(=O)O)cn(C4CC4)c3c2F)C[C@H](C)N1", "viability change, negative = cytotoxic": "-1.89% [at 19 µM]"}, {"smiles": "COc1cc(C)ccc1C(C)C", "Potency": "inactive"}, {"smiles": "O=c1[nH]c(=O)n([C@H]2C[C@H](O)[C@@H](CO)O2)cc1C(F)(F)F", "Potency": "inactive"}, {"smiles": "CCCS(=O)c1ccc2nc(NC(=O)OC)[nH]c2c1", "note": "(stereo not given)", "Potency": "inactive"}, {"smiles": "Cc1cc2nc(N)sc2cc1C", "Potency": "inactive"}, {"smiles": "CC(=O)Oc1cc(C(C)C)c(OCCN(C)C)cc1C", "Potency": "inactive"}, {"smiles": "CC(=O)OC(C)OC(C)=O", "Potency": "inactive"}, {"smiles": "COC(=O)C(C)O", "note": "(stereo not given)", "Potency": "inactive"}, {"smiles": "COc1ccccc1OCC(O)COC(N)=O", "note": "(stereo not given)", "Potency": "inactive"}, {"smiles": "CC1=CC(=O)CC(C)(C)C1=O", "Potency": "inactive"}, {"smiles": "CCCCCCC", "Potency": "inactive"}, {"smiles": "Cc1nnc(SCC2=C(C(=O)O)N3C(=O)[C@@H](NC(=O)Cn4cnnn4)[C@H]3SC2)s1", "Potency": "inactive"}, {"smiles": "NC(Cc1ccc(F)cc1)C(=O)O", "note": "(stereo not given)", "viability change, negative = cytotoxic": "0.439% [at 8.39 µM]"}, {"smiles": "CN1CCC[C@@H]1Cc1c[nH]c2ccc(CCS(=O)(=O)c3ccccc3)cc12", "Potency": "inactive"}, {"smiles": "CC1(C)C(=O)N(Cl)C(=O)N1Br", "Potency": "inactive"}, {"smiles": "CN(C)CC[C@@H](c1ccc(Cl)cc1)c1ccccn1", "Potency": "inactive"}, {"smiles": "O=C(O)[C@@H](O)[C@H](O)[C@H](O)[C@@H](O)C(=O)O", "Potency": "inactive"}, {"smiles": "CC(C)S", "Potency": "inactive"}, {"smiles": "O=C(O[C@@H](C(=O)O)[C@@H](OC(=O)c1ccccc1)C(=O)O)c1ccccc1", "Potency": "inactive"}, {"smiles": "CC1=C2[C@H](/C=C(\\C)C(=O)O)CC[C@@H](C)[C@H]2CC1", "Potency": "inactive"}, {"smiles": "CS(=O)(=O)c1ccc([C@@H](O)[C@@H](CF)NC(=O)C(Cl)Cl)cc1", "Potency": "inactive"}, {"smiles": "CCNCCO", "Potency": "inactive"}]}]}
